About 410 targets per protein were measured; listed, in parts, are those with the strongest signals and a random draw of the rest.
What was measured:
Experiment in all cases: glycan array binding signal (z-score within array); higher = stronger binding
Details in all cases: glycan notation: IUPAC condensed, linker removed
[1] = target: Gal(b1-4)GlcNAc(b1-3)[GlcNAc(b1-6)]Gal(b1-4)GlcNAc
Method in brief: (§1)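 The Consortium for Functional Glycomics database supplied 3228 glycan arrays, of which those lacking an available protein sequence were dropped. The binding signal, a within-array Z-score, was averaged across arrays of the same protein sequence and across linkers. Negative scores can be read as non-binding.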

[2] = target: Gal(b1-4)GlcNAc6P
Method in brief: as §1

[3] = target: Gal3S(b1-4)Glc
Method in brief: as §1

[4] = target: Gal3S(b1-4)Glc6S
Method in brief: as §1

[5] = target: Gal3S(b1-4)[Fuc(a1-3)]GlcNAc6S
Method in brief: as §1

[6] = target: Gal3S6S(b1-4)GlcNAc
Method in brief: as §1

[7] = target: Gal4S6S(b1-4)GlcNAc
Method in brief: as §1

[8] = target: Gal6S(b1-4)Glc
Method in brief: as §1

[9] = target: GalNAc(a1-3)GalNAc(b1-3)Gal(a1-4)Gal(b1-4)Glc
Method in brief: as §1

[10] = target: GalNAc(a1-3)GalNAc(b1-3)Gal(a1-4)Gal(b1-4)GlcNAc
Method in brief: as §1

[11] = target: GalNAc(b1-4)Gal(b1-4)Glc
Method in brief: as §1

[12] = target: GalNAc3S(b1-4)GlcNAc
Method in brief: as §1

[13] = target: Glc(a1-6)Glc(a1-6)Glc(a1-6)Glc
Method in brief: as §1

[14] = target: GlcNAc(b1-3)Gal(b1-4)GlcNAc(b1-3)Gal(b1-4)GlcNAc(b1-3)Gal(b1-4)GlcNAc(b1-3)Gal(b1-4)GlcNAc(b1-2)Man(a1-3)[GlcNAc(b1-3)Gal(b1-4)GlcNAc(b1-3)Gal(b1-4)GlcNAc(b1-3)Gal(b1-4)GlcNAc(b1-3)Gal(b1-4)GlcNAc(b1-2)Man(a1-6)]Man(b1-4)GlcNAc(b1-4)[Fuc(a1-6)]GlcNAc
Method in brief: as §1

[15] = target: GlcNAc(b1-4)[GlcNAc(b1-6)]GalNAc
Method in brief: as §1

[16] = target: Man(a1-3)[Man(a1-6)]Man(a1-6)[Man(a1-2)Man(a1-3)]Man(b1-4)GlcNAc(b1-4)GlcNAc
Method in brief: as §1

[17] = target: Man(a1-3)[Man(a1-6)]Man(a1-6)[Man(a1-3)]Man
Method in brief: as §1

[18] = target: Man(a1-6)Man
Method in brief: as §1

[19] = target: Neu5Ac(a2-3)Gal(b1-3)[Fuc(a1-4)]GlcNAc(b1-3)Gal(b1-4)[Fuc(a1-3)]GlcNAc
Method in brief: as §1

[20] = target: Neu5Ac(a2-3)Gal(b1-3)[Neu5Ac(a2-6)]GalNAc
Method in brief: as §1

[21] = target: Neu5Ac(a2-3)Gal(b1-4)GlcNAc(b1-2)Man
Method in brief: as §1

[22] = target: Neu5Ac(a2-3)Gal(b1-4)GlcNAc(b1-2)Man(a1-3)[GlcNAc(b1-4)][Neu5Ac(a2-3)Gal(b1-4)GlcNAc(b1-2)Man(a1-6)]Man(b1-4)GlcNAc(b1-4)GlcNAc
Method in brief: as §1

[23] = target: Neu5Ac(a2-3)[GalNAc(b1-4)]Gal(b1-4)GlcNAc
Method in brief: as §1

[24] = target: Neu5Ac(a2-6)Gal(b1-4)GlcNAc(b1-2)Man(a1-3)[Gal(b1-4)GlcNAc(b1-2)Man(a1-6)]Man(b1-4)GlcNAc(b1-4)GlcNAc
Method in brief: as §1

[25] = target: Neu5Ac(a2-6)Gal(b1-4)GlcNAc(b1-2)Man(a1-3)[GlcNAc(b1-4)][Neu5Ac(a2-6)Gal(b1-4)GlcNAc(b1-2)Man(a1-6)]Man(b1-4)GlcNAc(b1-4)GlcNAc
Method in brief: as §1

[26] = target: Neu5Ac(a2-6)Gal(b1-4)GlcNAc(b1-2)[Neu5Ac(a2-6)Gal(b1-4)GlcNAc(b1-4)]Man(a1-3)[GlcNAc(b1-4)][Neu5Ac(a2-6)Gal(b1-4)GlcNAc(b1-2)[Neu5Ac(a2-6)Gal(b1-4)GlcNAc(b1-6)]Man(a1-6)]Man(b1-4)GlcNAc(b1-4)GlcNAc
Method in brief: as §1

[27] = target: Neu5Ac(a2-6)Gal(b1-4)GlcNAc(b1-3)Gal(b1-4)GlcNAc(b1-2)Man(a1-3)[Neu5Ac(a2-6)Gal(b1-4)GlcNAc(b1-3)Gal(b1-4)GlcNAc(b1-2)Man(a1-6)]GalNAc
Method in brief: as §1

[28] = target: Neu5Ac(a2-6)GalNAc(b1-4)GlcNAc6S
Method in brief: as §1

[29] = target: Neu5Ac(a2-8)Neu5Ac
Method in brief: as §1

[30] = target: Neu5Ac(a2-8)Neu5Ac(a2-8)Neu5Ac(a2-8)Neu5Ac(a2-3)[GalNAc(b1-4)]Gal(b1-4)Glc
Method in brief: as §1

B1: Clone646PsrP (Streptococcus pneumoniae) (protein)
chain: MDHHHHHHHHASENLYFQGAPAINASLNIAKSETKVYTGEGVDSVYRVPIYYKLKVTNDGSKLTFTYTVTYVNPKTNDLGNISSMRPGYSIYNSGTSTQTMLTLGSDLGKPSGVKNYITDKNGRQVLSYNTSTMTTQGSGYTWGNGAQMNGFFAKKGYGLTSSWTVPITGTDTSFTFTPYAARTDRIGINYFNGGGKVVESSTTSQSLSQSKSLSVSAS
glycan array binding signal (z-score) [1]: -0.238 | glycan array binding signal (z-score) [2]: 2.57 | glycan array binding signal (z-score) [3]: 1.81 | glycan array binding signal (z-score) [4]: 1.63 | glycan array binding signal (z-score) [5]: 3.08 | glycan array binding signal (z-score) [6]: 2.75 | glycan array binding signal (z-score) [7]: 0.386 | glycan array binding signal (z-score) [8]: -0.221 | glycan array binding signal (z-score) [9]: -0.265 | glycan array binding signal (z-score) [10]: -0.546 | glycan array binding signal (z-score) [11]: 2.93 | glycan array binding signal (z-score) [12]: 2.09 | glycan array binding signal (z-score) [13]: 3.01 | glycan array binding signal (z-score) [14]: -0.863 | glycan array binding signal (z-score) [15]: -0.205 | glycan array binding signal (z-score) [16]: 1.06 | glycan array binding signal (z-score) [17]: 3.32 | glycan array binding signal (z-score) [18]: 4.74 | glycan array binding signal (z-score) [19]: -0.482 | glycan array binding signal (z-score) [20]: -0.254 | glycan array binding signal (z-score) [21]: 2.89 | glycan array binding signal (z-score) [22]: -0.995 | glycan array binding signal (z-score) [23]: -0.733 | glycan array binding signal (z-score) [24]: -0.713 | glycan array binding signal (z-score) [25]: -0.966 | glycan array binding signal (z-score) [26]: -0.332 | glycan array binding signal (z-score) [27]: -0.421 | glycan array binding signal (z-score) [28]: -0.113 | glycan array binding signal (z-score) [29]: 0.174 | glycan array binding signal (z-score) [30]: -0.64

Reference: the supplement of paper PMC8728848
